Compound activity deposited in PubChem BioAssay by National Center for Advancing Translational Sciences (NCATS).
Lassa entry inh – blocks Lassa virus binding to or entry into cells. Lassa virus pseudotype entry inhibition, cell reporter. Potency, µM (highest dose often 37.9 µM), hits mostly inhibitors. actives 1.2% (n = 300,000); calls by dose curve; tested in HEK293 cells; note: nearly all actives have a fitted effect of over 50% in size
Marburg entry inh – Marburg virus entry inhibition; actives 1.8% (n = 300,000); Marburg virus pseudotyped entry inhibition, cell reporter; Potency, µM (series often up to 37.8 µM), usual class: inhibitors; AID 540276; calls by dose curve; tested in HEK293 cells
HCMV inh – inhibitors of human cytomegalovirus | activity change, negative = inhibition, % at 57.5 µM | actives 4.5% (n = 410,000) | HFF cells, HCMV-luciferase reporter, 72 h; hits give low values; in the data active = activity change below about -60%; inconclusive = no clear call, values can overlap the other calls; inactive = above about -39%
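HFF cells seeded 16 h at 37C, treated with compounds, infected with luciferase-reporter HCMV at MOI 1 PFU/cell; luciferase read at 72 h post infection, normalized to buffer-only and Salinomycin controls.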
HCV inh – blocks hepatitis C virus; AID 651820; Potency, µM (titrated, usually from 41.8 µM), usual class: inhibitors; Huh7.5.1 HCVcc-Cre infection, luciferase reporter, 44 h; actives 3.4% (n = 340,000); active = well fitted inhibition curve with a large enough effect; inconclusive = small, poorly fitted or top-dose-only effect, or another doubt; inactive = no such curve, though single readings can be large or run the other way
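HCVcc-Cre virus at an moi near 0.5 was added right after compound to cells cultured 4 h from seeding (1,000 cells/well). Luciferase activity was determined 44 h later, 15 min after substrate addition at RT.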
FMDV antiviral – antivirals against foot and mouth disease virus; FMDV antiviral cell-based qHTS; Potency, µM (doses to about 57.9 µM), most hits filed as inhibitors; actives 1.2% (n = 410,000); AID 1159524; calls by dose curve; tested in HEK293T cells; note: read-out not given here; nearly all actives have a fitted effect of over 45% in size
Each line names hits and unclear results; the compound was inactive in the other large screens; ! = a repeat was not active. Compounds with a hit are over-represented: about 7.9% of the library has one in this group of screens.

CCOc1ccc(C2C(C(N)=O)=C(C)Nc3nc(-c4cccc(Cl)c4)nn32)cc1OC (centres undefined)	none (no result: HCV inh)
O=C(CN1C(=O)/C(=C/c2ccc(C(F)(F)F)cc2)Sc2ccccc21)NCCCN1CCOCC1	HCV inh 11µM (no result: Lassa entry inh, Marburg entry inh)
O=C(NCCc1ccccc1)c1cnc2sc(N3CCCCCC3)nn2c1=O	FMDV antiviral inconclusive (no result: Marburg entry inh, HCV inh)
CCOC(=O)C1=CN(CC)S(=O)(=O)NC1c1ccccc1 (centres undefined)	HCMV inh -82.3 (no result: Lassa entry inh, Marburg entry inh)
Cc1ccc2c(=O)cc(C(=O)NCc3ccccc3)oc2c1	none (no result: HCV inh)
C=C(C)COc1ccc(-c2n[nH]c(C)c2-c2ccc(OC)c(OC)c2)c(O)c1	Lassa entry inh 0.63µM, Marburg entry inh inconclusive, HCMV inh -84, HCV inh 13µM, FMDV antiviral inconclusive
CCN(CC(=O)NCc1ccc(F)cc1)C(=O)/C=C/c1ccc(S(=O)(=O)N(CC)CC)cc1	Marburg entry inh inconclusive, HCV inh inconclusive
CCc1ccc(-n2c(SCc3ccccc3C)nc3[nH]ncc3c2=O)cc1	HCMV inh inconclusive (no result: Marburg entry inh, HCV inh)
O=C(NCc1cccnc1)/C(=C\c1ccc(-c2ccc(Br)cc2)o1)S(=O)(=O)c1ccccc1	Lassa entry inh 12.6µM, Marburg entry inh inconclusive, HCMV inh -102.6, HCV inh 11.2µM, FMDV antiviral 3.16µM
Cc1ccc(CNC(=O)C2CCCN(S(=O)(=O)c3ccc4c(c3)oc(=O)n4C)C2)cc1 (centres undefined)	none (no result: HCV inh)
COCc1c(C(=O)OCc2nc(N)nc(Nc3ccccc3C)n2)oc2ccccc12	Lassa entry inh inconclusive, Marburg entry inh 23µM, HCV inh inconclusive
Cc1csc2ncnc(N3CCN(C(=S)Nc4ccc(F)cc4F)CC3)c12	Lassa entry inh inconclusive, Marburg entry inh inconclusive, HCMV inh -77, HCV inh inconclusive, FMDV antiviral inconclusive
CC(Sc1ccc(S(=O)(=O)N2CCOCC2)cn1)C(=O)Nc1ccc(Cl)cc1Cl (centres undefined)	HCV inh inconclusive (no result: Lassa entry inh, Marburg entry inh)
COc1ccc(-c2cn[nH]c2-c2ccc(OCC(=O)NN)cc2O)cc1	HCMV inh inconclusive (no result: Lassa entry inh, Marburg entry inh)
CC(C)(C)NC(=O)C12CCC(C)(c3nc4ccccc4nc31)C2(C)C (centres undefined)	Marburg entry inh inconclusive, HCMV inh -94
COc1ccc([C@H]2/C(=C(\O)c3ccc(OC(C)C)cc3)C(=O)C(=O)N2CCCN2CCOCC2)cc1	none (no result: Lassa entry inh, HCMV inh, HCV inh, FMDV antiviral)
CCOC(=O)c1cccc(NC(=O)Nc2cc(OC)ccc2OC)c1	Lassa entry inh 16µM, Marburg entry inh inconclusive, HCMV inh inconclusive, HCV inh 16µM, FMDV antiviral inconclusive
COC(=O)c1ccc(CO/N=C/c2cccc([N+](=O)[O-])c2)cc1	none
CCOC(=O)c1sc(N)c(C(=O)OCC)c1C	Lassa entry inh inconclusive
COc1ccc(NC(=O)/C=C/c2ccccc2)cn1	none
COCCNC(=O)[C@@]1(Sc2ccc(OC)cc2)CC(=O)N[C@@H]1c1ccc(OC)cc1	none (no result: Lassa entry inh, Marburg entry inh, HCV inh, FMDV antiviral)
Cc1ccccc1Nc1nc(N)nc(CCl)n1	Lassa entry inh inconclusive, Marburg entry inh inconclusive, HCMV inh -101, HCV inh 1.3µM
O=C(CSc1nnc2ccc3ccccc3n12)c1ccc(F)cc1	Marburg entry inh inconclusive (no result: HCV inh)
O=C(N/N=C/c1ccccc1)c1cccc2ccccc12	none
CCOc1cc(/C=N/Nc2cccc(C(=O)O)c2)ccc1OC(=O)c1ccccc1	Lassa entry inh inconclusive, Marburg entry inh inconclusive, FMDV antiviral 4µM
Cc1cc(Br)ccc1NC(=O)c1cc2c(s1)-c1ccccc1SC2	Marburg entry inh inconclusive (no result: HCV inh)
Cc1ccc(Nc2ccc(N3CCN(C(=O)c4cccc([N+](=O)[O-])c4)CC3)nn2)cc1	HCMV inh -61.7 (no result: Marburg entry inh, HCV inh)
COc1ccc(/C(O)=C2\C(=O)C(=O)N(CCN3CCOCC3)[C@H]2c2cccnc2)cc1OC	none (no result: Lassa entry inh, HCMV inh, HCV inh, FMDV antiviral)
CCOC(=O)Cc1csc(NC(=S)NC(=O)c2ccc(F)cc2)n1	HCMV inh -62
CCN(CC)S(=O)(=O)c1cc(NC(=O)Cc2ccsc2)ccc1C	Lassa entry inh 0.46µM, HCV inh 13µM
O=C(CCc1ccccc1)NNC(=S)NC(=O)c1ccc(Cl)cc1	Lassa entry inh inconclusive, Marburg entry inh inconclusive, HCV inh inconclusive (no result: FMDV antiviral)
O=C(OCC(=O)N1CCC(c2ccccc2)=N1)c1ccc([N+](=O)[O-])s1	HCV inh inconclusive
O=C(NCCCO)C(=O)Nc1ccc2c(c1)N(S(=O)(=O)c1cccs1)CCC2	HCV inh inconclusive
CCc1ccc(C2=C(C)C(N3CCC(C(=O)NCc4ccc(C)o4)CC3)=NS2(=O)=O)cc1	none (no result: Marburg entry inh, HCV inh)
COc1cccc(/C=C/C(=O)Nc2ccc(OC)nc2)c1	Lassa entry inh inconclusive, HCMV inh -66
OCCN1CCN(c2nc(-c3ccccc3O)nc3ccccc23)CC1	Lassa entry inh inconclusive, Marburg entry inh inconclusive, HCV inh 22µM
COc1ccc([C@@H]2C[C@H]3[C@@H](CN2S(=O)(=O)c2ccccc2)C(=O)C[C@@H](c2cccc4ccccc24)N3S(=O)(=O)c2ccc(C)cc2)cc1	none (no result: Lassa entry inh, Marburg entry inh, HCV inh)
CC1(Cc2ccc(Cl)cc2)C(=O)Nc2ccc(-c3cccnc3)cc21 (centres undefined)	HCMV inh -66.3 (no result: Lassa entry inh, Marburg entry inh, HCV inh)
N#C/C(C(=O)NCc1ccccc1)=C1\S[C@H](CCO)C(=O)N1c1ccccc1	none (no result: Lassa entry inh, HCMV inh, HCV inh, FMDV antiviral)
S=c1nc[nH]c2c1ncn2C1CCCO1 (centres undefined)	Lassa entry inh inconclusive, Marburg entry inh inconclusive
CNC(=O)c1ncccc1Nc1nc(Nc2cc3c(cc2OC)CCCN3C(=O)CN(C)C)nc2[nH]ccc12	Lassa entry inh 4µM (no result: Marburg entry inh, HCMV inh, HCV inh, FMDV antiviral)
COCCCNC(=O)c1cc(-c2cccnc2)nc2ccccc12	none
CCNC(=O)CN(c1ccc(Cl)cc1)S(=O)(=O)c1ccccc1	Lassa entry inh inconclusive, Marburg entry inh 1.2µM
Cc1ccc(Cn2c(=N)c(C(=O)NCc3ccco3)cc3c(=O)n4ccccc4nc32)cc1	Lassa entry inh inconclusive, Marburg entry inh 13µM, HCV inh 11µM
CN1/C(=C/C=C(C#N)C#N)C(C)(C)c2ccccc21	none
CCCN(CC(=O)NC(=O)NCc1ccccc1)CC(=O)Nc1ccc(F)c(F)c1F	none (no result: Lassa entry inh, Marburg entry inh, HCV inh)
Cc1ccc2oc(C(=O)N3CCN(Cc4ncccc4C)CC3)c(C)c2c1	none (no result: HCV inh)
Cc1ccccc1NS(=O)(=O)c1ccc2c(c1)CCC(=O)N2	none (no result: Lassa entry inh, Marburg entry inh, HCV inh)
CC(=O)c1c(C)[nH]c(C(=O)NCc2cccc(Cl)c2)c1C	HCV inh 11.2µM
O=C(NCc1ccncc1)c1ccc(N2CCCC2)c([N+](=O)[O-])c1	HCMV inh -62
Oc1ccc(Cl)cc1/C=C/c1ccc2cccc(O)c2n1	Marburg entry inh inconclusive, HCV inh inconclusive
O=C(C1CCCN(S(=O)(=O)c2ccc(Br)s2)C1)N1CCN(c2ccccc2)CC1 (centres undefined)	Lassa entry inh inconclusive, Marburg entry inh inconclusive, HCV inh 10µM, FMDV antiviral inconclusive
CCN(C(=O)C1CCCN(c2ncnc3onc(-c4ccc(F)cc4)c23)C1)c1ccccc1 (centres undefined)	none (no result: Marburg entry inh, HCV inh)
Cc1oncc1C(=O)N1CCCC(CO)(Cc2ccc(F)cc2F)C1 (centres undefined)	Marburg entry inh inconclusive
Cc1cc(C)n2nc(SCC(=O)Nc3ccccc3)nc2n1	Marburg entry inh inconclusive, HCMV inh -63.3!
C=CCNC(=O)N1C2=NC(C(=O)OC)=C(C(=O)OC)[C@@H]3N(C)c4ccccc4[C@]23C[C@H]1CO	Lassa entry inh inconclusive (no result: HCMV inh, HCV inh, FMDV antiviral)
COc1ccc(CNC(=O)c2sc3nc4n(c(=O)c3c2C)CCCCC4)cc1	FMDV antiviral 22µM (no result: Marburg entry inh, HCV inh)
COc1ccc(-n2c(C)cc(C(=O)CN3C(=O)c4ccccc4C3=O)c2C)cc1	Marburg entry inh inconclusive, HCMV inh inconclusive
CCOc1ccccc1NC(=O)Nc1cccc(NC(C)=O)c1	HCV inh inconclusive
C[C@H](NC(=O)c1[nH]cnc1C(=O)Nc1cccc(Cl)c1)c1ccccc1	HCMV inh inconclusive (no result: Lassa entry inh, Marburg entry inh)
